LmPK inh: inhibitors of Leishmania mexicana pyruvate kinase; AID 1721; 0.37% of 290,000 active; Q27686; purified LmPK, Kinase-Glo ATP luminescence, 1 h; Potency, µM (highest dose often 57.5 µM), for the others: top-dose activity change, negative = inhibition, hits mostly inhibitors
Target sequence (Q27686 whole entry, looked up): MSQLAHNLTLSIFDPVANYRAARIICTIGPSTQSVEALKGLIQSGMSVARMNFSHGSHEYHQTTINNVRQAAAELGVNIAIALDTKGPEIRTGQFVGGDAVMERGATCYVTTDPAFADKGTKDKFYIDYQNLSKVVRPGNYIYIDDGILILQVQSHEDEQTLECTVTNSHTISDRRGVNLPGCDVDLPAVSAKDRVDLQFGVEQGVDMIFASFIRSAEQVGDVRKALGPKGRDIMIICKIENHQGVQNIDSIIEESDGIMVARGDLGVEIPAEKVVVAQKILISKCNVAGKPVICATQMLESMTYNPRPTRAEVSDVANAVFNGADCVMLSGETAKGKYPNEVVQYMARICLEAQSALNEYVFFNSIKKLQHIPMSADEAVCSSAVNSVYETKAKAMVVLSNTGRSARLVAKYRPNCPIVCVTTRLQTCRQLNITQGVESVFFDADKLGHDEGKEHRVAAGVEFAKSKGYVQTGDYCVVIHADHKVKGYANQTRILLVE
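Purified LmPK (0.1 nM) converted ADP (0.1 mM) to ATP with PEP (0.5 mM) in imidazole buffer pH 7.2 with KCl and MgCl2, 1 h at room temperature. ATP was read by Kinase-Glo luminescence; data normalized to uninhibited and no-enzyme controls.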
AmpC inh no detg: AmpC beta-lactamase inhibition without detergent; P00811; AmpC nitrocefin hydrolysis, absorbance 480 nm, 0.0001% Triton; Potency, µM (doses to about 57.1 µM), for inactives: top-dose activity change, negative = inhibition, actives largely listed as inhibitors; 0.52% of 330,000 active;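 note: plate controls were no compound for no effect and no enzyme for full effect; nearly all actives have a fitted effect of over 20% in size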
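AmpC (5.3 nM in the dispensed reagent) in 20 mM phosphate pH 7.0 with 0.01% (detergent screen) or 0.0001% Triton X-100 was preincubated with compounds for 15 min at room temperature. Nitrocefin was then added from an 800 uM solution, and hydrolysis was followed at 480 nm.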
AmpC inh detg: AmpC beta-lactamase inhibition with detergent present; AmpC hydrolysis of nitrocefin, absorbance 480 nm, 0.01% Triton; Potency, µM (titrated, usually from 114 µM), for the others: at the top dose activity change, negative = inhibition, most hits filed as inhibitors; 0.041% of 370,000 active; AID 485294;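 note: 0% = no-compound wells and -100% = no-enzyme wells; nearly all actives have a fitted effect of over 25% in size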
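AmpC (5.3 nM in the dispensed reagent) in 20 mM phosphate pH 7.0 with 0.01% (detergent screen) or 0.0001% Triton X-100 was preincubated with compounds for 15 min at room temperature. Nitrocefin was then added from an 800 uM solution, and hydrolysis was followed at 480 nm.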
RE007 growth inh: less growth of the S. pombe RE007 Vpr strain | S. pombe RE007 Vpr strain, BacTiter-Glo ATP luminescence, 24 h | Potency, µM (titrated, usually from 92.2 µM), without a hit: at the highest dose activity change, negative = less growth, most hits filed as inhibitors | 0.21% of 360,000 active | AID 651644; active = well fitted falling curve with a large enough effect; inconclusive = small, poorly fitted or top-dose-only effect; inactive = no such curve, though single readings can be large or run the other way; note: nearly all actives have a fitted effect of over 50% in size
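Fission yeast strain RE007, carrying one chromosomally integrated HIV-1 vpr copy, was seeded at OD 0.01 in PMG+AL medium with 23 nL pinned compound. After 24 h at 30 °C and 99% humidity, viability was read by BacTiter-Glo luminescence.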
FBPA Giardia inh: blocks Giardia fructose-bisphosphate aldolase activity; A8B2U2; purified Giardia FBPA; Potency, µM (highest dose often 59.6 µM), for inactives: top-dose activity, negative = inhibition, usual class: inhibitors; 0.71% of 290,000 active; AID 2451; note: nearly all actives have a fitted effect of over 55% in size
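40 nM FBPA preincubated 10 min at RT with compound (up to 57.5 uM final), then substrate plus GAPDH/TPI/NAD/arsenate coupling and diaphorase/resazurin added. Fluorescence read after 20 min at RT, 525/598 nm.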
TbPYK inhibitor: T. brucei pyruvate kinase inhibition | Q57TT1 | TbPYK enzyme, Kinase-Glo Plus ATP luminescence, 45 min | Potency, µM (top dose mostly 76.8 µM), for the others: at the top dose activity, negative = inhibition, actives largely listed as inhibitors | 0.12% of 410,000 active; note: nearly all actives have a fitted effect of over 50% in size
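In this concentration-response screen, enzyme-free wells defined baseline while DMSO plates tracked drift. Each reaction combined TbPYK, substrate, compound and 130 uM ADP for 45 min at room temperature. Kinase-Glo Plus luminescence gave the signal.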
* hit, by the source's call; ? = inconclusive; / = no result shown; [ ] = dose if it differs, or a comment. Most compounds without a hit are left out; they make up all but 1.4% or so of the library. Unless noted, calls come from the whole dose curve; as a rule, active = well fitted curve in the direction sought with a large enough effect; inconclusive = small, poorly fitted or top-dose-only effect, or another doubt; inactive = no such curve, though single readings can be large; an effect the other way counts as inactive or inconclusive. Unless noted, % is set by controls: 0 for no effect and ±100 for the full control effect; potency is the fitted concentration of half-maximal effect.

SMILES	LmPK inh	AmpC inh no detg	AmpC inh detg	RE007 growth inh	FBPA Giardia inh	TbPYK inhibitor
O=S(=O)(Nc1cccnc1)c1cccc(C(F)(F)F)c1	-0.3%	-7.6%	0.3%	-2.4%	8.4%	1.7%
CCOC(=O)C1CCN(C2CC(=O)N(c3cccc(Cl)c3)C2=O)CC1 (stereo not drawn)	1.2%	-6.0%	-9.4%	10µM*	2.4%	-14.9%
Cc1ccc(C2C(/C=C3/SC(=S)NC3=O)=C(c3cccs3)Oc3ccccc32)cc1 (stereo not drawn)	3.9%	6.31µM*	6.5%	11.7%	9.3%	5.0%
Cc1ccc(OCCC(=O)OCC(=O)NC(=O)NC2CCCC2)cc1	/	35.5µM*	-14.5%	-26.7%	/	-2.2%
CC(C)OCCCNC(=O)c1cc2c(-c3ccc(Cl)cc3)nn(C)c2s1	/	/	5.5%	/	/	0.5%
COc1ccc2nc(Nc3nc4cc5c(cc4s3)OCO5)sc2c1	4.3%	22.4µM*	2.4%	-19.8%	5.7%	-13.5%
COc1ccc2c(c1)c1c(c(=O)n(-c3ccc(C)cc3)c(=O)n1CC(=O)N1CCCC1)n2C	/	/	13.4%	/	/	-3.0%
CC(=O)c1cc2c(cc1NC(=O)c1cnn(-c3ccc(C)cc3)c1-n1cccc1)OCO2	/	/	-7.1%	/	/	-0.2%
CCOC(=O)C1CCCN(c2nc3c(S(=O)(=O)c4ccc(C)c(C)c4)nnn3c3ccc(Cl)cc23)C1 (stereo not drawn)	/	/	20.9%	/	/	0.7%
O=S(=O)(c1ccc(-c2csc(Nc3ccc(F)cc3)n2)cc1)N1CCCC1	-0.2%	8.91µM*	-3.4%	17.5%	11.0%	-9.6%
O=C1c2ccccc2-c2nnc(-c3ccc(F)cc3)cc21	5.01µM*	-23.3%	1.4%	-23.3%	-3.2%	?
Cc1nc2nc(-c3ccc(Cl)cc3)cn2nc1C	?	-10.6%	-2.6%	-13.5%	2.4%	-3.0%
CCO/N=C(\N)c1[nH]ncc1Br	3.0%	-4.9%	-7.8%	12.9%	2.3%	3.9%
COc1ccc(C(=O)Nc2ccccc2C(=O)N/N=C/c2ccncc2)cc1OC	14.1µM*	13.2%	-3.1%	8.91µM*	-0.7%	-28.9%
CCN(c1ccc(C)cc1C)S(=O)(=O)c1nnc(NC(=O)c2ccccc2OC)s1	/	/	22.3%	/	/	-9.6%
COC(=O)C1C(=O)c2c([nH]c(C(=O)OCC3CCCO3)c2C)CC1C (stereo not drawn)	2.6%	10µM*	?	-8.2%	-9.4%	1.4%
O=C(O)c1cc2nccc(-c3ccco3)n2n1	4.2%	-8.3%	-1.5%	-8.8%	-8.0%	-3.3%
CCOC(=O)c1c(N)sc2c1CCN(Cc1ccccc1)C2	/	/	/	/	17.7µM*	2.8%
CC(/C=N/n1c(-c2cc(C)[nH]n2)n[nH]c1=S)=C\c1ccccc1	-14.2%	-39.2%	-14.1%	5.6%	9.1%	5.01µM*
COc1ccc(NC(=O)Cn2c(SCc3ccc(C)cc3)nc3cccnc32)c(OC)c1	/	/	3.4%	/	/	2.1%
NS(=O)(=O)c1ccc(N2N=C(c3ccc(Br)cc3)CC2c2ccc(F)cc2)cc1 (stereo not drawn)	4.0%	5.62µM*	0.2%	-13.5%	-12.0%	3.7%
CCc1ccc(-n2c(Cc3ccccc3)n[nH]c2=S)cc1	-5.3%	-12.9%	-6.7%	-3.7%	3.2%	3.98µM*
CC12CCC(=O)CC1CCC1C2CCC2(C)C1CCC2(C)O (stereo not drawn)	/	/	/	/	/	-9.6%
COc1cccc(NC(=O)N(Cc2c[nH]c3ccccc23)C2CCCCCC2)c1	/	/	5.9%	/	/	0.4%
O=C(NCc1ccccc1F)C(=O)NCC1CCCN1S(=O)(=O)c1ccccc1 (stereo not drawn)	/	35.5µM*	?	-1.6%	/	?
SMILES	LmPK inh	AmpC inh no detg	AmpC inh detg	RE007 growth inh	FBPA Giardia inh	TbPYK inhibitor
O=C(COC(=O)c1cc([N+](=O)[O-])ccc1NCCO)Nc1ccc2c(c1)OCO2	2.6%	-16.7%	0.0%	8.7%	-9.6%	1.0%
CCC(C)(C)c1ccc(OCCCC[n+]2cccc(C)c2C)c(C(C)(C)CC)c1	0.9%	128.9%	-3.0%	28.2µM*	0.4%	4.7%
CCOC(=O)Cc1csc(NC(=O)Nc2cccc(Cl)c2)n1	-2.0%	20µM*	-1.9%	4.7%	4.2%	-2.7%
CC1=C/C(=C(\c2cc(C)c(O)c(Br)c2)c2ccccc2S(=O)(=O)O)C=C(Br)C1=O	7.94µM*	-30.1%	2.3%	?	?	?
Cc1cc(C)c(S(=O)(=O)/N=C2\C=C(NS(=O)(=O)c3ccccc3)C(=O)c3ccccc32)c(C)c1	-0.4%	-52.9%	-1.6%	2.6%	?	-16.9%
COC(=O)c1ccc(OC)c(Cn2c(=O)n(-c3cccc(Cl)c3)c(=O)c3c4c(sc32)CN(C(C)=O)CC4)c1	/	/	17.1%	/	/	4.4%
Cc1ccc2nc3sc(C(=O)N4CCCc5ccccc54)c(N)c3cc2c1	0.1%	-12.7%	3.1%	-2.7%	0.7%	-5.2%
COC1=C(c2ccccc2)C(=O)c2ccccc2C1=O	-5.2%	-5.0%	6.1%	?	?	-18.3%
CC(=O)Nc1ccc2c(c1)CCc1ccccc1-2	-1.3%	2.8%	-6.2%	-18.1%	-1.8%	0.0%
Clc1cccc(Cl)c1-c1nnc2ccc(N3CCOCC3)nn12	7.2%	0.501µM*	1.9%	16.7%	4.9%	3.8%
Cc1cc(Cl)ccc1Oc1ccccc1C(=O)CC#N	0.4%	3.98µM*	9.6%	16.4%	-16.6%	1.8%
CC(C)=CCc1c(O)ccc(C(=O)Cc2ccccc2)c1O	2.7%	-59.7%	?	35.5µM*	-5.7%	0.1%
CCCOc1ccc(C(=O)NNC(=S)NC(=O)c2cc(-c3ccccc3)nc3ccccc23)cc1	2.3%	4.47µM*	-12.7%	21.6%	?	-13.2%
S=c1[nH]nc(CCc2nc3ccccc3[nH]2)n1-c1ccccc1	-11.6%	-11.7%	4.1%	0.8%	1.8%	?
Cc1[nH][nH]c(=O)c1C(c1ccc(-c2cccc(C(=O)O)c2)o1)c1c(C)[nH][nH]c1=O	4.4%	-14.4%	6.8%	2.4%	19.9µM*	-9.4%
CC(=O)N1CCc2nc3sc(C(=O)Nc4ccc(Cl)cc4F)c(N)c3c(C(F)(F)F)c2C1	/	/	-1.1%	/	/	7.3%
COc1ccc(CNC(=O)c2ccc(C(C)(C)C)cc2)cc1	-5.7%	-13.3%	4.1%	4.8%	-2.8%	2.1%
O=C(CSCc1cc(=O)[nH][nH]1)Nc1ccc(F)cc1	0.9%	-48.2%	?	20.3%	-5.7%	-0.8%
COc1ccc(C(=O)N2CCN(c3nc4c(C)c(Cl)ccc4s3)CC2)c(OC)c1	/	/	1.8%	/	/	2.2%

Compound activity from PubChem BioAssay.
